Compound activity deposited in PubChem by Broad Institute.
This excerpt belongs to a sample that is enriched for hits.
DUX4 txn inh: blocks DUX4-driven transcriptional activation. activity change, negative = inhibition, % (test concentration not listed). actives 0.8% (n = 37,000). 293T-iDUX4 ZSCAN4-Gaussia luciferase reporter, 24 h; stronger effect = lower value. AID 1224904;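 active means mean inhibition of at least 10% in the main channel, exceeding the control channel by a set limit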;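 further: 0% = median of neutral control wells and -100% = median of positive control wells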
Starred values were filed as active, the others as inactive; ! = not active in a repeat.

O=C(CN1CCOCC1)N1CCCCN2[C@H](CO)[C@@H](c3ccc(C#Cc4ccccc4F)cc3)[C@@H]2C1 was read as DUX4 txn inh -35.9*.
Screening C[C@@H]1CCCCO[C@H](CN(C)C(=O)CCC(F)(F)F)[C@H](C)CN([C@@H](C)CO)C(=O)c2cc(NC(=O)Cc3ccccc3)ccc2O1 returned DUX4 txn inh 2.7.
Screening C[C@@H]1CN([C@@H](C)CO)C(=O)Cc2cc(NS(=O)(=O)c3cn(C)cn3)ccc2O[C@@H]1CN(C)C(=O)NC1CCCCC1 returned DUX4 txn inh -0.5.
Screening C[C@H](O)C#Cc1ccc([C@@H]2[C@H]3CN(C(=O)c4ccc5c(c4)OCO5)CCCCN3[C@H]2CO)cc1 returned DUX4 txn inh 23.1.
For CCC(=O)N1CC2(C1)CN(C(=O)CN1CCOCC1)[C@H](CO)c1[nH]c3cc(OC)ccc3c12 the results were DUX4 txn inh -1.3.
CC(=O)N1CC(=O)N2[C@@H](CO)[C@H](c3ccc(C#Cc4cccnc4)cc3)[C@@H]2C1 was read as DUX4 txn inh 3.7.
For CCCC(=O)N1CCC2(CC1)CN(Cc1ccc(Cl)cc1)[C@H](CO)c1[nH]c3cc(OC)ccc3c12 the results were DUX4 txn inh -63.4*.
`O=C(CN1CCOCC1)N1CCCCN2[C@H](CO)[C@@H](c3ccc(C#Cc4ccccc4F)cc3)[C@H]2C1` gave DUX4 txn inh -7.2.
Screening C[C@@H](O)C#Cc1ccc([C@H]2[C@@H](CO)N3CCCCN(C(=O)c4ccc5c(c4)OCO5)C[C@@H]23)cc1 returned DUX4 txn inh 22.1.
`Cc1ccccc1-c1ccc(C2[C@@H]3CN(S(=O)(=O)c4ccccc4C)C[C@H]2N3)cc1` (stereo not given in full) gave DUX4 txn inh -36.2*!.
C[C@@H]1CN([C@@H](C)CO)C(=O)c2ccccc2-c2ccccc2CO[C@@H]1CN(C)Cc1ccc(C(F)(F)F)cc1 was read as DUX4 txn inh 12.3.
Screening COc1ccc(NC(=O)N2C[C@@H]3N[C@H](C2)C3c2ccc(-c3cncnc3)cc2)cc1 (stereo not given in full) returned DUX4 txn inh 9.3.
`O=S(=O)(c1ccccc1)N1CCCCN2[C@H](C1)[C@H](c1ccc(C#CC3CCCC3)cc1)[C@@H]2CO` gave DUX4 txn inh -26.4*.
`OC[C@@H]1Nc2ccc(-c3ccc(F)cc3)cc2[C@H]2[C@@H]1CCN2Cc1ccc(F)cc1` gave DUX4 txn inh -3.2.
Screening C[C@H]1CC=CCCNC(=O)[C@H](C)N(C)C(=O)c2ccccc2O1 (mixture of isomers) returned DUX4 txn inh -0.5.
COCC#Cc1ccc([C@@H]2[C@@H](CO)N3CCCCN(Cc4ccncc4)C[C@H]23)cc1 was read as DUX4 txn inh 23.9.
Screening C[C@H]1CN([C@@H](C)CO)C(=O)c2ccccc2-c2ccccc2CO[C@@H]1CN(C)Cc1ccc(Cl)c(Cl)c1 returned DUX4 txn inh -41.6*.
CC(C)CC#Cc1ccc([C@@H]2[C@H](CO)N3CCCCN(S(=O)(=O)Cc4ccccc4)C[C@@H]23)cc1 was read as DUX4 txn inh 2.3.
O=S(=O)(c1ccccc1F)N1[C@@H]2CNC[C@H]1C2c1ccc(-c2cccc(F)c2)cc1 (stereo not given in full) was read as DUX4 txn inh 3.4.
For C[C@H](O)C#Cc1ccc([C@H]2[C@H]3CN(S(=O)(=O)c4ccccc4)CCCCN3[C@H]2CO)cc1 the results were DUX4 txn inh 1.9.
COc1ccccc1CNC(=O)C[C@H]1C[C@H]2c3cc(NC(=O)CN(C)C)ccc3O[C@H]2[C@H](CO)O1 was read as DUX4 txn inh 1.9.
For OC[C@H]1[C@H](c2ccc(C#Cc3ccccc3F)cc2)[C@@H]2CN(CC3CCOCC3)CCCCN12 the results were DUX4 txn inh -12.8*.
`CCCNC(=O)C[C@H]1CC[C@@H]2[C@H](COC[C@@H](O)CN2C(=O)Nc2cccc(Cl)c2)O1` gave DUX4 txn inh 7.2.
C[C@@H]1CN([C@@H](C)CO)C(=O)c2ccccc2-c2ccccc2CO[C@H]1CN(C)Cc1cccc(C(=O)O)c1 was read as DUX4 txn inh 2.3.
`O=S(=O)(Cc1ccccc1)N1CCCCN2[C@@H](CO)[C@@H](c3ccc(-c4cccnc4)cc3)[C@@H]2C1` gave DUX4 txn inh -7.7.
`COc1ccc2c3c(n(C)c2c1)[C@H](CO)N(CC1CC1)CC31CN(C(=O)NC2CCCC2)C1` gave DUX4 txn inh 2.3.
COc1ccc2c3c(n(C)c2c1)[C@@H](CO)N(CC1CC1)CC31CCN(C(=O)c2ccccc2)CC1 was read as DUX4 txn inh -32.4*.
For CC(=O)N(C)C[C@H]1Oc2cc(-c3ccc(C)cc3)ccc2S(=O)(=O)N([C@H](C)CO)C[C@H]1C the results were DUX4 txn inh -1.4.
Screening O=S(=O)(c1ccccc1F)N1CCCCN2[C@H](C1)[C@@H](c1ccc(-c3cncnc3)cc1)[C@@H]2CO returned DUX4 txn inh 30.4.
Screening C[C@H](CO)N1C[C@H](C)[C@@H](CN(C)C(=O)Nc2cccc3ccccc23)Oc2ccc(N(C)C)cc2C1=O returned DUX4 txn inh -0.2.
